Test results from PubChem BioAssay (NCATS).
Results filed as inconclusive are left out. The source made the active and inactive calls. Calls follow the shape of the dose curve; as a rule, active = well fitted curve in the direction sought with a large enough effect; inconclusive = small, poorly fitted or top-dose-only effect, or another doubt; inactive = no such curve, though single readings can be large; an effect the other way counts as inactive or inconclusive.

How the values were obtained:
[1] = target: Cellular tumor antigen p53 (Homo sapiens) (UniProt P04637); assay: Primary qHTS for small molecule compounds that upregulate eGFP-tagged delta133p53alpha (in N-terminal) cells. (AID 2060322); conditions: NCI-H358 eGFP-delta133p53alpha fluorescence, 24 h; activation: hits give high values;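 also: 0% = DMSO vehicle and 100% = reference activator; nearly all actives have a fitted effect of over 75% in size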
Sequence of Cellular tumor antigen p53 (Homo sapiens) (P04637 whole entry, looked up): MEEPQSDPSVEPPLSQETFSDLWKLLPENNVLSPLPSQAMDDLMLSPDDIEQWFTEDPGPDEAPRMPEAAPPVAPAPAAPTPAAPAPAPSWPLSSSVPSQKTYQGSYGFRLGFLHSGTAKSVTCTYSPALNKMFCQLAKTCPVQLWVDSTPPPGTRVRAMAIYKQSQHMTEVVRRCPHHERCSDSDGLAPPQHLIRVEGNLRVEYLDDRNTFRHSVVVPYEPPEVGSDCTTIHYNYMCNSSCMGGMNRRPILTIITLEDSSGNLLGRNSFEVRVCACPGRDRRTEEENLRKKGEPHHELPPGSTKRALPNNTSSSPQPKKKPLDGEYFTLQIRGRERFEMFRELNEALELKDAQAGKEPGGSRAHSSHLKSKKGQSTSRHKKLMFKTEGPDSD
In short: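 NCI-H358 cells pre-induced 24 h with 10 ng/ml doxycycline to express N-terminal eGFP-delta133p53alpha, then dosed 24 h at 37C without doxycycline; fixed, Hoechst-stained, GFP intensity by laser scanning cytometry, normalized to DMSO (0%) and 57.5 uM 5-azacytidine (100%).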

[2] = target: Aldehyde dehydrogenase, mitochondrial (Homo sapiens) (UniProt P05091); assay: qHTS for Inhibitors of the Aldehyde Dehydrogenase Family (ALDH2) Primary screen (AID 2061308); conditions: ALDH2 enzyme inhibition qHTS, 1536-well; series mostly up to 56 µM;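 also: plate controls were vehicle for no effect and reference inhibitor for full effect; nearly all actives have a fitted effect of over 55% in size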
[3] = target: Retinaldehyde dehydrogenase 3 (Homo sapiens) (UniProt P47895); assay: qHTS for Inhibitors of the Aldehyde Dehydrogenase Family (ALDH1A3) Primary screen (AID 2061315); conditions: ALDH inhibition qHTS; series mostly up to 56 µM;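 also: plate controls were DMSO vehicle for no effect and reference inhibitor for full effect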

Nc1nc2c(s1)CCN(Cc1ccc(Cl)cc1)CC2
inactive: activation [1] 19.1% | Potency [2] | Potency [3]

CC1=C2CC(O)(C(C)(C)O)C(O[C@@H]3O[C@H](CO)[C@@H](O)[C@H](O)[C@H]3O)CC(C)C2CC1=O (some centres undefined)
inactive: activation [1] -3.05% | Potency [2] | Potency [3]

C/C(=C\CC[C@@H](C)[C@H]1CC(O)[C@@]2(C)C3CC[C@H]4C(C)(C)[C@@H](OC5OCC(O)C(O)C5OC5OC(CO)C(O)C(O)C5O)CC[C@@]45C[C@@]35CC(O)[C@]12C)C(=O)O (some centres undefined)
inactive: activation [1] -16.8% | Potency [2] | Potency [3]

C[C@@H]1C(=O)O[C@H]2[C@H]1CC[C@@]1(C)C(=O)C=C[C@@](C)(O)[C@H]21
inactive: activation [1] 15.2% | Potency [2] | Potency [3]

CC1(C)CC[C@]2(C(=O)O)CC[C@]3(C)C(=CCC4[C@@]5(C)C[C@@H](O)[C@H](O)[C@](C)(CO)C5CC[C@]43C)[C@@H]2[C@@H]1O (some centres undefined)
inactive: activation [1] 12.5% | Potency [2] | Potency [3]

CC(C)C[C@H](NC(=O)[C@@H]1O[C@H]1C(=O)O)C(=O)NCCCCN=C(N)N
inactive: activation [1] -8.33% | Potency [2] | Potency [3]

CC(=O)O[C@H]1C[C@@](O)(C(C)C)C2[C@@H](OC(=O)c3ccc(O)cc3)C[C@@]3(C)O[C@H]3C[C@]21C (some centres undefined)
inactive: activation [1] -6.11% | Potency [2] | Potency [3]

CC12CCC(=O)C=C1C(O)CC1C2C(O)CC2(C)C1CC[C@]2(O)C(=O)CO (some centres undefined)
inactive: activation [1] 5.67% | Potency [2] | Potency [3]

CC(C)CCC(=O)CC1c2ccccc2C(=O)N1c1ccc2ccc(Cl)nc2n1 (centres undefined)
inactive: activation [1] 0.477% | Potency [2] | Potency [3]

CC(=C/C(=O)O)/C=C/[C@]1(O)[C@@]2(C)CO[C@]1(C)C[C@H](O[C@@H]1O[C@H](CO)[C@@H](O)[C@H](O)[C@H]1O)C2
inactive: activation [1] -16.1% | Potency [2] | Potency [3]

COC(=O)C(Cc1ccccc1)NC(=O)c1ccccc1 (centres undefined)
inactive: activation [1] 6.87% | Potency [2] | Potency [3]

C=C(CCO)C(=O)OCC1OCC(OC(=O)C(=C)CCO[C@@H]2O[C@H](COC(=O)C(=C)CCO[C@@H]3O[C@H](CO)[C@@H](O)[C@H](O)[C@H]3O)[C@@H](O)[C@H](O)[C@H]2O)C(O)C1O (some centres undefined)
inactive: activation [1] 11.5% | Potency [2] | Potency [3]

C=CC1(C)CC=C2C(CCC3C(C)(C(=O)O)CCCC23C)C1 (centres undefined)
inactive: activation [1] -1.53% | Potency [2] | Potency [3]

CC(=O)O[C@H]1C[C@@]2(C)[C@@H](CC[C@H]3[C@@]4(C)C=CC(=O)[C@@H](C)[C@@H]4[C@H](OC(C)=O)C(=O)[C@@]32C)/C1=C(\CCC=C(C)C)C(=O)O
inactive: activation [1] -16% | Potency [2] | Potency [3]

CC1(C)C(=O)N2c3ccccc3[C@]3(CC(n4cnc5ccccc5c4=O)C(=O)O3)[C@H]2N1O (some centres undefined)
inactive: activation [1] 1.53% | Potency [2] | Potency [3]

CC(=O)O[C@@H]1[C@H]2[C@@H](OC(=O)c3ccccc3)[C@@H](C)C[C@]2(O)[C@H](OC(C)=O)[C@@]2(C)[C@@H]3CC(C)(C)C(=O)[C@]3(OC(C)=O)C[C@@]12C
inactive: activation [1] -15.2% | Potency [2] | Potency [3]

C=CC(C)(O)CC/C=C(\C)C(=O)OC1CC2(C(=O)O)CCC3(C)C(=CCC4C5(C)CCC(OC6OC(COC7OCC(O)C(O)C7O)C(O)C(OC7OCC(O)C(O)C7O)C6OC6OC(CO)C(O)C(O)C6OC6OCC(O)C(O)C6O)C(C)(C)C5CCC43C)C2CC1(C)C (centres undefined)
inactive: activation [1] -7.14% | activity change, negative = inhibition [2] 3.26% [at 11.2 µM] | activity change, negative = inhibition [3] -4.78% [at 11.2 µM]

COC(=O)C1=COC(OC2OC(CO)C(O)C(O)C2O)C2C1CC(OC(=O)C(O)CC(=O)O)C2C (centres undefined)
inactive: activation [1] 10.7% | Potency [2] | Potency [3]

CC(O)C(C)n1ncn(-c2ccc(N3CCN(c4ccc(OCC5COC(Cn6cncn6)(c6ccc(Cl)cc6Cl)O5)cc4)CC3)cc2)c1=O (centres undefined)
inactive: activation [1] -5.67% | Potency [2] | Potency [3]

C=C(C(=O)O)C1CCC2(C)CCCC(C)(O)C2C1 (centres undefined)
inactive: activation [1] -5.36% | Potency [2] | Potency [3]

O=C(CCc1ccccc1)c1c(O)c([C@@H]2O[C@H](CO)[C@@H](O)[C@H](O)[C@H]2O)c(O)c([C@@H]2O[C@H](CO)[C@@H](O)[C@H](O)[C@H]2O)c1O
inactive: activation [1] -1.53% | Potency [2] | Potency [3]

CC(=O)OC1C(O)C2C(C)C3=CC(=O)OC3(O)CC2C2(C)CCCC(C)(CO)C12 (centres undefined)
inactive: activation [1] 9.16% | Potency [2] | Potency [3]

C[C@@H]1C(=O)O[C@H]2C[C@]34[C@H]5C[C@@H](C(C)(C)C)[C@]36[C@@H](OC(=O)[C@H]6O)O[C@]4(C(=O)O5)[C@]21O
inactive: activation [1] -22.1% | Potency [2] | Potency [3]
